Test results taken from PubChem BioAssay AID1159580 (chemical genetic matrix, 2015).
Values joined by “and” are separate entries in the source; they are usually repeats but may differ in a detail not shown here. Equal entries are not always repeated. The whole screen tested about 5,500 compounds, of which about 2,000 (36%) were called active. About 18% were inconclusive and are not listed. Cut-off read from the data, not from the text of the source: active = normalized growth mostly below about 0.91 (no sharp cut-off); inconclusive = no clear call, values can overlap the other calls; inactive = mostly above about 0.92. The list shows a part of the results.

Test: chemical genetic growth profiling, strain panel (AID 1159580);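 note: tested at 20 µM; growth read once vehicle control cultures reached saturation at 30 °C; 1 = growth at the plate median or of vehicle wells; lower values mean less growth of the strain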
Settings: S. cerevisiae deletion strains, growth OD

Measured: normalized growth

Cc1cc(O)c(C=O)c(O)c1C(=O)O
inactive: locus YAL021C, strain ccr4, active compounds read low 0.991 | locus YAL026C, strain drs2, active compounds read low 1.01 | locus YAL030W, strain snc1, active compounds read low 0.997 | locus YBL061C, strain skt5, active compounds read low 1.01 | locus YBR009C, strain hhf1, active compounds read low 1.02 | locus YBR021W, strain FUR4, active compounds read low 1.05 | locus YBR023C, strain chs3, active compounds read low 1.01 | locus YBR171W, strain sec66, active compounds read low 1 | locus YBR229C, strain ROT2, active compounds read low 0.999 | locus YBR231C, strain swc5, active compounds read low 0.99 | locus YBR279W, strain paf1, active compounds read low 0.997 | locus YCL011C, strain gbp2, active compounds read low 1.01 | locus YCL016C, strain dcc1, active compounds read low 1.01 | locus YCL029C, strain bik1, active compounds read low 1.02 | locus YCL061C, strain MRC1, active compounds read low 1.01 | locus YCL069W, strain vba3, active compounds read low 1 | locus YCR088W, strain abp1, active compounds read low 1.01 | locus YDL005C, strain med2, active compounds read low 1.01 | locus YDL035C, strain GPR1, active compounds read low 1.03 | locus YDL040C, strain nat1, active compounds read low 1.01 | locus YDL074C, strain BRE1, active compounds read low 1.06 | locus YDL101C, strain DUN1, active compounds read low 1.03 | locus YDL185W, strain tfp1, active compounds read low 0.987 | locus YDL192W, strain arf1, active compounds read low 1.03 | locus YDR001C, strain nth1, active compounds read low 0.999 | locus YDR069C, strain doa4, active compounds read low 0.977 | locus YDR101C, strain arx1, active compounds read low 1.04 | locus YDR137W, strain rgp1, active compounds read low 1.01 | locus YDR150W, strain NUM1, active compounds read low 0.983 | locus YDR159W, strain sac3, active compounds read low 1.01 | locus YDR162C, strain NBP2, active compounds read low 1.02 | locus YDR195W, strain ref2 0.99 | locus YDR297W, strain sur2, active compounds read low 0.997 | locus YDR318W, strain mcm21, active compounds read low 1 | locus YDR334W, strain swr1, active compounds read low 0.987 | locus YDR335W, strain msn5, active compounds read low 0.991 | locus YDR388W, active compounds read low 0.997 | locus YDR392W, strain spt3, active compounds read low 0.962 | locus YDR502C, strain sam2, active compounds read low 1.03 | locus YEL003W, strain gim4, active compounds read low 0.995 | locus YEL037C, strain rad23, active compounds read low 0.993 | locus YEL061C, strain CIN8 (second series), active compounds read low 0.999 | locus YEL061C, strain CIN8, active compounds read low 1.01 | locus YER015W, strain faa2, active compounds read low 1 | locus YER016W, strain bim1, active compounds read low 1 | locus YER110C, active compounds read low 1.01 | locus YER111C, strain swi4, active compounds read low 1 | locus YER155C, strain BEM2 (second series), active compounds read low 1 | locus YER155C, strain BEM2, active compounds read low 1.01 | locus YER167W, strain BCK2, active compounds read low 1.03 | locus YFR010W, strain ubp6, active compounds read low 0.999 | locus YGL078C, strain dbp3, active compounds read low 1.01 | locus YGL086W, strain mad1, active compounds read low 1.03 | locus YGL167C, strain pmr1, active compounds read low 0.989 | locus YGL173C, strain kem1, active compounds read low 1.01 | locus YGL227W, strain vid30, active compounds read low 0.999 | locus YGL240W, strain doc1, active compounds read low 0.929 | locus YGL248W, strain PDE1, active compounds read low 1.03 | locus YGL253W, strain hxk2, active compounds read low 1 | locus YGR078C, strain PAC10, active compounds read low 1.06 | locus YGR135W, strain pre9, active compounds read low 1.02 | locus YGR252W, strain gcn5, active compounds read low 1 | locus YHR013C, strain ard1, active compounds read low 1.01 | locus YHR027C, strain rpn1, active compounds read low 0.992 | locus YHR030C, strain SLT2, active compounds read low 1 and 1.02 | locus YHR079C, strain IRE1 (second series), active compounds read low 1.01 | locus YHR079C, strain IRE1, active compounds read low 1.04 | locus YHR094C, strain hxt1, active compounds read low 1.01 | locus YHR129C, strain ARP1, active compounds read low 1.02 | locus YHR142W, strain chs7, active compounds read low 1.03 | locus YHR200W, strain rpn10, active compounds read low 1.02 | locus YIL066C, strain RNR3, active compounds read low 1.05 | locus YIL073C, strain SPO22, active compounds read low 1.12 | locus YIL125W, strain kgd1, active compounds read low 1 | locus YIR030C, strain dcg1, active compounds read low 1.02 | locus YJL092W, strain hpr5, active compounds read low 1.01 | locus YJL095W, strain BCK1 (second series), active compounds read low 1.01 | locus YJL095W, strain BCK1, active compounds read low 1.1 and 1 | locus YJL115W, strain asf1, active compounds read low 0.999 | locus YJL129C, strain trk1, active compounds read low 1.05 | locus YJL134W, strain LCB3, active compounds read low 0.993 | locus YJL154C, strain vps35, active compounds read low 0.996 | locus YJL164C, strain tpk1, active compounds read low 1.02 | locus YJL166W, strain qcr8, active compounds read low 1.01 | locus YJL168C, strain set2, active compounds read low 0.997 | locus YJL187C, strain SWE1 (second series), active compounds read low 1.05 | locus YJL187C, strain SWE1, active compounds read low 0.998 | locus YJR043C, strain POL32, active compounds read low 1.02 | locus YJR066W, strain TOR1, active compounds read low 0.93 | locus YJR075W, strain HOC1, active compounds read low 1.06 | locus YKL009W, strain mrt4, active compounds read low 1.04 | locus YKL068W, active compounds read low 0.987 | locus YKL085W, strain MDH1 (second series), active compounds read low 1 | locus YKL085W, strain MDH1, active compounds read low 1 | locus YKL160W, strain elf1, active compounds read low 1.03 | locus YKR001C, strain vps1, active compounds read low 1.03 | locus YKR026C, strain gcn3, active compounds read low 1.01 | locus YKR091W, strain srl3, active compounds read low 1.01 | locus YLL001W, strain dnm1, active compounds read low 1.02 | locus YLL026W, active compounds read low 1.01 | locus YLL041C, strain sdh2, active compounds read low 0.997 | locus YLR027C, strain aat2, active compounds read low 1.01 | locus YLR039C, strain RIC1, active compounds read low 1.09 | locus YLR058C, strain SHM2, active compounds read low 0.965 | locus YLR102C, strain apc9, active compounds read low 1.01 | locus YLR113W, strain HOG1, active compounds read low 1.07 | locus YLR221C, strain rsa3, active compounds read low 1.03 | locus YLR258W, strain gsy2, active compounds read low 1 | locus YLR262C, strain YPT6 (second series), active compounds read low 1.01 | locus YLR262C, strain YPT6, active compounds read low 1.14 | locus YLR268W, strain sec22, active compounds read low 1.04 | locus YLR320W, strain mms22, active compounds read low 1.05 | locus YLR330W, strain CHS5, active compounds read low 1 | locus YLR342W, strain FKS1 (second series), active compounds read low 1.01 | locus YLR342W, strain FKS1, active compounds read low 1.01 | locus YLR357W, strain rsc2, active compounds read low 1.02 | locus YLR370C, strain arc18, active compounds read low 1 | locus YLR371W, strain rom2, active compounds read low 1.01 | locus YLR384C, strain iki3, active compounds read low 0.999 | locus YLR418C, strain cdc73, active compounds read low 1.05 | locus YML016C, strain PPZ1, active compounds read low 1.01 | locus YML032C, strain rad52, active compounds read low 0.985 | locus YML120C, strain ndi1, active compounds read low 1.01 | locus YML124C, strain tub3, active compounds read low 1.01 | locus YMR058W, strain fet3, active compounds read low 0.987 | locus YMR078C, strain ctf18, active compounds read low 0.999 | locus YMR125W, strain sto1, active compounds read low 1.01 | locus YMR129W, active compounds read low 1 | locus YMR205C, strain PFK2, active compounds read low 1.05 | locus YMR223W, strain ubp8, active compounds read low 1.02 | locus YMR231W, strain pep5, active compounds read low 0.989 | locus YMR263W, strain SAP30, active compounds read low 1.06 | locus YMR307W, strain GAS1, active compounds read low 1.08 | locus YNL067W, strain RPL9B, active compounds read low 1.05 | locus YNL071W, strain lat1, active compounds read low 1.01 | locus YNL183C, strain NPR1, active compounds read low 0.946 | locus YNL209W, strain ssb2, active compounds read low 0.992 | locus YNL233W, strain BNI4, active compounds read low 1.09 | locus YNL248C, strain rpa49, active compounds read low 1.01 | locus YNL250W, strain rad50, active compounds read low 0.986 | locus YNL271C, strain bni1, active compounds read low 1 | locus YNL298W, strain CLA4, active compounds read low 1.01 | locus YNL307C, strain MCK1, active compounds read low 1.03 | locus YNL322C, strain KRE1 (second series), active compounds read low 1.01 | locus YNR049C, strain mso1, active compounds read low 1.01 | locus YNR052C, strain pop2, active compounds read low 0.992 | locus YOL012C, strain htz1 0.989 | locus YOL147C, strain pex11, active compounds read low 1 | locus YOR001W, strain rrp6, active compounds read low 1.02 | locus YOR061W, strain CKA2, active compounds read low 1 | locus YOR069W, strain VPS5, active compounds read low 1.01 | locus YOR070C, strain gyp1, active compounds read low 0.998 | locus YOR080W, strain dia2, active compounds read low 0.998 | locus YOR083W, strain WHI5, active compounds read low 1.04 | locus YOR106W, strain vam3, active compounds read low 1.03 | locus YOR136W, strain idh2, active compounds read low 1.03 | locus YOR144C, strain elg1, active compounds read low 1 | locus YOR184W, strain ser1, active compounds read low 1.05 | locus YOR231W, strain MKK1, active compounds read low 1.04 | locus YOR265W, strain rbl2, active compounds read low 1.01 | locus YOR270C, strain vph1, active compounds read low 1.02 | locus YOR290C, strain snf2, active compounds read low 1.02 | locus YOR316C, strain cot1, active compounds read low 1.01 | locus YPL051W, strain arl3, active compounds read low 0.999 | locus YPL078C, strain atp4, active compounds read low 1.01 | locus YPL106C, strain sse1, active compounds read low 0.995 | locus YPL240C, strain hsp82, active compounds read low 1 | locus YPL241C, strain CIN2, active compounds read low 0.995 | locus YPL256C, strain CLN2, active compounds read low 1.03 | locus YPR119W, strain clb2, active compounds read low 0.999 | locus YPR141C, strain kar3, active compounds read low 0.993 | locus YPR163C, strain tif3, active compounds read low 1 | locus YPR167C, strain met16, active compounds read low 1.01 | strain wtn01, active compounds read low 1.04
